From PubChem
Rows were chosen to be rich in hits. Some 4.3% of all compounds tested hit in one or more screens of this group.
NR3A LBD binder: modulates the human NR3A ligand-binding domain. NR3A LBD differential scanning fluorimetry, Tm shift; 0% = protein alone, 100% = glycine-bound protein. Tm shift relative to glycine control, % at 25 µM. 2.5% of 340,000 active. AID 1259313;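 active means melting temperature shift of at least 10% of the positive control shift, at one fixed dose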
NALP1 yeast inh: NALP1 inhibition | S. cerevisiae NALP1/ASC/caspase-1 growth, X-gal OD620, 72 h | inhibition, % at 10 µM | 0.61% of 280,000 active; in the data active means inhibition mostly above about 24%, no sharp cut-off; inactive means mostly below about 32%
CR mimetic SO: lowers age-related superoxide in aged yeast cells; S. cerevisiae aged cells, superoxide DHE fluorescence; active compounds read low; superoxide response (% of plate mean), % at 10 µM; 0.18% of 330,000 active; AID 2690;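 active means superoxide response under a set limit, about three screen SD below normal, cut at about 65% in these data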;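 further: yeast aged for seven days with compound at 30 °C before DHE staining; 100% = average MFI of all compound-treated wells on the plate with controls excluded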
UBC13 polyUb: blocks human UBC13 polyubiquitin chain formation; P61088; TR-FRET; AID 485273; inhibition, % at 20 µM; 0.47% of 330,000 active; in the data active means inhibition above about 45%, passing the limit was not always enough; inconclusive means no clear call, values can overlap the other calls
Target sequence (P61088 whole entry, looked up): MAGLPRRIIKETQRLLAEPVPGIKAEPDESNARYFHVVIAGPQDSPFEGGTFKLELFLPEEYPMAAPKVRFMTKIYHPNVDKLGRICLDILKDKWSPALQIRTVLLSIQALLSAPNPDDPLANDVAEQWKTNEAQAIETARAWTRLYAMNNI
dFosB activator: enhances mouse delta FosB homodimer DNA binding; P13346; purified delta FosB, TAMRA-CDK5 oligo fluorescence polarization; percent of positive-control signal above neutral wells; activation, % at 25 µM; 0.99% of 340,000 active; AID 493131;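 active means mean activation above about 17%, with every replicate also reaching it, limit read from the data, passing the limit was not always enough; inconclusive means only one of the two conditions met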
Target sequence (P13346 whole entry, looked up): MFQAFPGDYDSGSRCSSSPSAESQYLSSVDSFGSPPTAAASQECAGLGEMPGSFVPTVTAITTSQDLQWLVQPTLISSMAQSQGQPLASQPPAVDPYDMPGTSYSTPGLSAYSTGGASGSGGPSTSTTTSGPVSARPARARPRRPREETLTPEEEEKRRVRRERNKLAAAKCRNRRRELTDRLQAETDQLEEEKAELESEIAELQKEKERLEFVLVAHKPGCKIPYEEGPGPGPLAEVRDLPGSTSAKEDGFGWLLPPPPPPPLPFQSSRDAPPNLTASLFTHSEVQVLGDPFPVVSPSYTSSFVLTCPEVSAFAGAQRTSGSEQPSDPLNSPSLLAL
Active calls of the source: *; ? = inconclusive; nt = no result given.

SMILES | NR3A LBD binder | NALP1 yeast inh | CR mimetic SO | UBC13 polyUb | dFosB activator
Cc1c(NS(=O)(=O)c2cccc(C(=O)OCC(=O)N(C)C3CCCCC3)c2)c(=O)n(-c2ccccc2)n1C | -1.2 | -1.4 | 113.9 | -20.4 | -7.2
Cc1ccc(S(=O)(=O)CCC(=O)OCC(=O)NCCc2ccccc2)cc1 | 15.5* | nt | 99.1 | -3.4 | -9.6
CSC1=NSC2=NC(=O)/C(=C/c3coc4ccccc4c3=O)C(=N)N12 | 10.8* | 28.5 | 91.9 | nt | -13.6
Cc1cc(=O)[nH]c(SCC(=O)Nc2nc(-c3ccccc3)cs2)n1 | -4.5 | -8.0 | 96.5 | -3.8 | -10.6
Cc1cc(C)nc(N2CCN(S(=O)(=O)c3ccc(F)cc3)CC2)n1 | 1.8 | 4.9 | 99.8 | -9.1 | -2.0
CN(C)C(=O)CSc1cnc2ccccc2n1 | -0.9 | 27.8* | 103.2 | 1.7 | -1.4
CCCN1CCN(CCCNC(=O)c2ccc3c(c2)NC(=O)c2ccccc2S3)CC1 | 41.6* | 23.3 | 109.2 | 21.5 | -7.6
O=C1CC(=O)N(CCNc2ncc(C(F)(F)F)cc2Cl)C(=O)N1 | -21.6 | -3.5 | 94.3 | -17.1 | 0.7
O=C(Nc1cccc2ccccc12)N1CCOCC1 | 17.3* | -22.8 | 110.2 | -8.0 | 3.1
CCn1c(SCC(=O)N2CCCCC2)nnc1-c1ccc(S(=O)(=O)N2CCN(C)CC2)cc1 | 0.6 | 14.3 | 98.8 | 6.3 | 1.6
Cc1ccc(NC(=O)Nc2nc3ccc(S(C)(=O)=O)cc3s2)cc1 | 27.7* | nt | nt | 2.2 | ?
Nc1c(C(=O)NCc2ccco2)nnn1CC(=O)Nc1ccc2c(c1)OCO2 | -2.2 | -21.9 | 97.1 | 9.5 | -1.0
O=C(/C=C/Nc1ccc(F)c(Cl)c1)c1ccco1 | -5.2 | 30.8* | 80.7 | -1.1 | -6.4
CCOc1ccc(/C=N/NC(=O)Cc2csc(Nc3cccc(C(F)(F)F)c3)n2)c(OCC)c1 | 10.0* | 0.4 | 88.1 | -3.7 | -3.9
COc1cccc(Nc2nc(-c3cccc(N4C(=O)c5ccccc5C4=O)c3)cs2)c1 | 33.2* | 11.0 | 102.8 | -0.4 | -9.8
Cc1ccc(N=CNc2ccc(C)cc2C)c(C)c1 | 2.4 | 41.4* | 101.4 | 3.5 | -3.1
O=C(NC1CCN(c2ncccn2)CC1)c1ccccc1Cl | 4.0 | 17.9 | 94.0 | 0.1 | 3.2
CCOC(=O)Cc1c[nH]c2ccc([N+](=O)[O-])cc12 | -1.9 | nt | nt | nt | -2.5
COc1ccc(OC)c(C(=O)c2ccc(C(=O)c3cc(OC)ccc3OC)cc2)c1 | 19.8* | 2.9 | 84.3 | 22.7 | -6.3
COc1ccc(N2CCN(C(=O)CNC(=O)c3ccco3)CC2)cc1 | -0.6 | 1.6 | 93.8 | -1.7 | -0.4
Cc1cc([N+](=O)[O-])nn1CC(=O)N(C)C1CCCCC1 | -2.4 | 3.3 | 117.0 | 0.8 | 6.3
Cc1cc(C(=O)N2CCCC(N3CCN(c4cccc(C(F)(F)F)c4)CC3)C2)no1 (stereo not given) | 20.4* | 6.5 | 99.1 | 11.2 | -10.9
COc1ccc(NS(=O)(=O)c2ccc3nc(COc4cccc5ccccc45)[nH]c3c2)cc1 | 17.1* | 2.4 | 79.7 | -17.9 | 0.3
CN(C)c1ccc(/C=C/c2nc3ccccc3s2)cc1 | 10.9* | 11.9 | 86.7 | 2.9 | -4.2
CC(C)(C)CN1CCNC(=O)C1CC(=O)NCCN1CCCc2ccccc21 (stereo not given) | -2.7 | 12.7 | 93.9 | 12.6 | -5.4
SMILES | NR3A LBD binder | NALP1 yeast inh | CR mimetic SO | UBC13 polyUb | dFosB activator
COc1ccc(Cl)cc1C(=O)Nc1ccc2c(c1)OCO2 | 27.8* | 6.1 | 91.8 | -0.1 | -0.7
COc1cc(/C=N/Nc2nc(C)nc3c2cnn3-c2ccccc2)ccc1O | 13.3* | -2.3 | nt | nt | 0.7
C[C@@H]1O[C@@H](OC[C@H]2O[C@@H](Oc3cc(O)c4c(=O)cc(-c5ccc(O)c(O)c5)oc4c3)[C@H](O)[C@@H](O)[C@@H]2O)[C@H](O)[C@H](O)[C@H]1O | -1.9 | nt | 100.6 | -16.4 | 11.8
CCOC(=O)c1ccc(NC(=O)C(C)NS(=O)(=O)c2ccc(OC)cc2)cc1 (stereo not given) | -2.7 | -0.1 | 106.5 | -5.8 | -18.8
Cc1ccc(C(=O)O)cc1NC(=O)C1=CSCCO1 | 20.9* | 12.6 | 90.6 | 0.7 | 0.4
CCCCn1c(N)c(N(CC(C)C)C(=O)c2ccc(C)o2)c(=O)[nH]c1=O | 0.3 | nt | 90.2 | 0.7 | -0.7
S=C(NCCc1ccccc1)Nc1ccccc1Cl | 1.0 | 34.4 | 98.3 | 8.1 | -1.1
CCOC(=O)c1sc(NC(=O)c2ccc(S(=O)(=O)N3CCCCCC3)cc2)nc1-c1ccccc1 | 8.3 | 40.1 | 107.5 | 19.0 | -5.7
O=C(COc1ccc(Br)cc1)NNC(=O)c1ccc(-n2cncn2)c([N+](=O)[O-])c1 | 1.4 | nt | 136.2 | 1.9 | 6.6
CN1/C(=C/C(=O)c2ccc(Cl)cc2)Sc2cc3c(cc21)OCO3 | 16.1* | 6.4 | 98.4 | -15.3 | 3.7
CCOC(=O)CC(=O)CSc1nc(N)c(C#N)c(-c2ccc(Cl)cc2)c1C#N | 15.6* | 18.5 | 128.5 | 21.9 | -7.9
CCCCNC(=O)CC1N=C2c3ccccc3N=C(SCC(=O)Nc3ccccc3C)N2C1=O (stereo not given) | 17.6* | -5.8 | 94.3 | 6.7 | -4.3
O=Cc1cn(-c2ccccc2)nc1-c1cc2c(ccc3ccccc32)oc1=O | 6.4 | -0.6 | 101.0 | -2.2 | 1.9
CCOC(=O)c1ccc(N/N=C/c2cc(Br)cc([N+](=O)[O-])c2O)cc1 | 18.9* | 1.8 | 94.9 | -15.7 | -5.2
CCCCCCCCCCn1c2c(c(=N)c3c1CCC3)CCC2 | -7.0 | 34.2* | 123.9 | 61.9* | -6.2
CC1=NN(c2ccc(Cl)cc2)C(=O)C1C(c1ccccc1O)c1c(C)[nH]n(-c2ccc(Cl)cc2)c1=O (stereo not given) | 255.3* | 11.6 | 126.0 | -13.6 | -4.8
COc1cccc(NC2=CC(=O)CC(C)(C)C2)c1 | 0.0 | 5.7 | 97.0 | 0.0 | -4.2
CCOC(=O)c1c(NC(N)=O)sc(C)c1C | -0.4 | 19.5 | 84.5 | 10.2 | -1.4
CCc1ccc(NC(=O)CCC(=O)Nc2nnc(C(F)(F)F)s2)cc1 | -8.7 | 2.8 | 90.3 | 0.7 | -1.4
Oc1ccc(Cl)cc1-c1cc(C(F)(F)C(F)F)nc(-c2ccccc2)n1 | 2.0 | 42.9* | 103.2 | 3.8 | -9.6
CCCN1C(=O)/C(=N\OCC(=O)NC23CC4CC(CC(C4)C2)C3)c2ccccc21 | -4.9 | 37.7 | 109.7 | -19.2 | -3.1
O=C(CNC(=O)c1cccc(Cl)c1)Nc1ccc(F)c(F)c1F | 6.8 | 11.5 | 105.9 | -12.2 | -1.8
CC(=O)Nc1ccc(S(=O)(=O)Nc2nc3ccccc3nc2N2CCc3ccccc3C2)cc1 | 16.0* | 7.7 | 114.9 | -4.7 | -4.2
Cc1cc(C)c(C)c(OCC(=O)N2CCOCC2)c1 | 0.1 | 43.7* | 97.5 | -2.3 | 1.3
CC(C)C(=O)Nc1cccc(NC(=S)NC(=O)c2cccs2)c1 | 0.4 | 2.7 | 99.3 | 1.7 | -1.5
O=C(c1ccc2c(c1)[nH]c(=S)n1c3ccccc3nc21)N1CCN(c2ncccn2)CC1 | 11.1* | -11.4 | 101.0 | ? | 11.9
COc1ccc(Cl)cc1NC(=O)c1cc(-c2cc(C)ccc2O)n[nH]1 | 300.5* | -13.5 | 96.8 | -8.9 | 2.2
CCCCN(C(=O)c1cc(-c2ccco2)nc2ccccc12)c1c(N)n(CCC)c(=O)[nH]c1=O | -1.3 | nt | 156.8 | -21.6 | -1.6
Cc1ccc2c(c1)[nH]c1c(N3CCN(Cc4ccc5c(c4)OCO5)CC3)ncnc12 | nt | 9.8 | nt | nt | nt
